# According to PubChem BioAssay AID2685 (National Center for Advancing Translational Sciences (NCATS), 2010):
# In all, about 320,000 compounds went through this assay and about 2,100 (0.66%) were called active. Not shown: some 53% with an inconclusive outcome. Calls come from the whole dose curve; as a rule, active = well fitted inhibition curve with a large enough effect in the signal ratio, with a control signal flat (not every such curve was filed as active); inconclusive = small, poorly fitted or top-dose-only effect, or effect the other way, or a change in a side signal; inactive = flat fitted curve, though single readings scatter; the % refers to the signal ratio. Only a selection was taken, and actives are over-represented in it overall.
# Test: qHTS Assay for Lipid Storage Modulators in Drosophila S3 Cells;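 for cell number change: cells counted by Cell Tracker Red CMTPX staining in the red channel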; for lipid storage change, negative = inhibition: % is set by controls: 0 for no effect and ±100 for the full control effect
# Conditions: BODIPY lipid droplet fluorescence, 18-24 h, cells fed with added oleic acid; cell number change: measured here: cell count max response; series mostly up to 46.1 µM; lipid storage change, negative = inhibition: at the top concentration
# In short: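 Laser-scanning cytometry quantifies lipid droplet accumulation (500–530 nm total intensity; droplet/cell object ratio) in oleic acid-fed (400 uM added) Drosophila S3 cells treated with a concentration series. 20 uM Triacsin C defined 100% inhibition.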
# Potency is the fitted concentration of half-maximal effect.
SMILES,Potency,cell number change [%],"lipid storage change, negative = inhibition",outcome
COC(=O)c1ccc(COC(=O)Cc2n[nH]c(=O)c3ccccc23)cc1,,,16% (inactive),
C=CCn1c(C)c(C(C)=O)c(N2CCOCC2)nc1=S,23.1 µM (active),-4.96,,
Cc1ccc(NS(=O)(=O)c2ccc(C(=O)OCC(=O)Nc3cc(C)on3)cc2)cc1,,-18.1,-0.058% (inactive),
O=C(NCCC1CCCCN1S(=O)(=O)c1ccccc1)C(=O)NC1CCCC1 (stereo unspecified),,-1.87,9.91% (inactive),
O=C(CC12CC3CC(CC(C3)C1)C2)Nc1c(F)cccc1F,,-17.2,,inactive
Brc1ccc(CSc2nnc(-c3ccco3)o2)cc1,,-8.74,4.11% (inactive),
CCOC(=O)C1=C(C)NC(C)=C(C(=O)OCC)C1C,,8.56,15.9% (inactive),
N#C/C(=C\c1ccc(-c2ccc(F)cc2)o1)C(=O)Nc1nc(-c2cccs2)cs1,,-13,,inactive
CC(C)(C)C(=O)Nc1ccc(C(=O)N/N=C/c2ccccc2OC(=O)c2ccc(Cl)cc2)cc1,,-1.11,,inactive
CC(C)NC(=O)C(=O)Nc1cc2c3c(c1)CCC(=O)N3CCC2,11.6 µM (active),-25.7,,
Clc1cccc(NC2=NCCC2)c1,25.9 µM (active),-7.84,,
CCOC(=O)Cc1cc(=O)n2[nH]c(C)c(-c3ccc(Cl)cc3)c2n1,,-27.5,,inactive
Cc1ccc(S(=O)(=O)N(C)C)cc1NS(=O)(=O)c1ccc(Cl)s1,6.51 µM (active),0.163,,
CCc1cc(=O)oc2c(C)c(OC(C)C(=O)N3CCC[C@@H]3C(=O)O)ccc12 (stereo partly specified),,15.4,-7.03% (inactive),
COC(=O)CSc1nnc(CNC(=O)c2ccc(S(=O)(=O)N(C)C)cc2)n1C,,,4.97% (inactive),
O=C(CCCc1ccccc1)c1ccc2c(c1)OCCO2,,-0.322,5.96% (inactive),
Cc1cc(OCC(=O)Nc2ccccn2)c2c(C)c(C)c(=O)oc2c1,7.31 µM (active),-10.4,,
Cc1ccc(-c2c(C(=O)Nc3ccccc3C)c(C)[nH]c(=S)c2C#N)o1,,5.19,-6.96% (inactive),
CCCCNC(=O)CC1Nc2ccccc2NC1=O (stereo unspecified),,,,inactive
COc1ccc(S(=O)(=O)N(C)CC(=O)N2CCC(C(N)=O)CC2)cc1,14.6 µM (active),-9.84,,
CN(CC(=O)NCc1ccc(F)cc1)S(=O)(=O)c1ccc2c(c1)c(=O)n(C)c(=O)n2C,,,,inactive
O=C(CN1C(=O)NC2(CCCCC2)C1=O)Nc1cccc(S(=O)(=O)N2CCOCC2)c1,,-0.223,-5.91% (inactive),
COc1cc2c(C(=O)N(C)c3ccc(F)cc3)cn(C)c(=O)c2cc1OC,,-28.8,19.8% (inactive),
O=C(CSc1cn(Cc2cccc(F)c2)c2ccccc12)NCc1ccc(F)cc1,,3.63,17% (inactive),
CSc1nnc(C(C)c2ncc(C(F)(F)F)cc2Cl)n1C (stereo unspecified),,29.4,10.3% (inactive),
